# Measurements taken from paper PMC7862700, “An all-to-all approach to the identification of sequence-specific readers for epigenetic DNA modifications on cytosine”.
# Assays:
# Test in all cases: DAPPL (digital affinity profiling via proximity ligation, sequencing); 10 mM Tris-HCl pH 7.5, 50 mM NaCl, 1 mM DTT, 4% glycerol, room temperature, 30 min; GST-TFs on glutathione beads, 16-mer random dsDNA library, 0.1% formaldehyde crosslink after washing; high values mean tight binding
# [1] = molecular target: T1, FLI1 (Homo sapiens, UniProt Q01543 1-452); settings: protein: recombinant; tags: N-terminal GST; dsDNA, one strand shown
# T1 sequence: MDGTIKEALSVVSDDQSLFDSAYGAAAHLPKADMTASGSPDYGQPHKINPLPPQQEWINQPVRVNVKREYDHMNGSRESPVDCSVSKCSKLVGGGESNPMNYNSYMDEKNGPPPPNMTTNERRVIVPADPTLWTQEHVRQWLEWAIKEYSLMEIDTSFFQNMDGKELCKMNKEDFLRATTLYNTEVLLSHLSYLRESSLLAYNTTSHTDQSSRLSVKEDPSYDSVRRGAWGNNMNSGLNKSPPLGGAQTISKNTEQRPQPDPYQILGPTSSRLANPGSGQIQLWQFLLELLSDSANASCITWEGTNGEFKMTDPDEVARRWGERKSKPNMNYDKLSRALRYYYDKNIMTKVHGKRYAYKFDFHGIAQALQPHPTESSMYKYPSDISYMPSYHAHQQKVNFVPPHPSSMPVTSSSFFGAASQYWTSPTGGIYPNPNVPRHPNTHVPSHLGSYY
# Method in brief: (§1)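 Beads coated with glutathione captured GST-fused human transcription factors that had been expressed in yeast, and the factors were then given DNA barcodes and pooled with a tag-only sample. The pools were incubated with 200 nmole of a random double-stranded 16-mer DNA library in Tris/NaCl/DTT/glycerol buffer for 30 min at room temperature, washed, crosslinked with 0.1% formaldehyde and proximity-ligated with BsaI/T4 ligase at 37 °C for 1 h. PCR amplification and Illumina NextSeq500 sequencing came last. Binding signal is each hexamer's read frequency for a factor divided by its frequency for the tag-only sample.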
# [2] = molecular target: T2, ELK1 (Homo sapiens, UniProt P19419 1-428); settings: protein: recombinant; tags: N-terminal GST; dsDNA, one strand shown
# T2 sequence: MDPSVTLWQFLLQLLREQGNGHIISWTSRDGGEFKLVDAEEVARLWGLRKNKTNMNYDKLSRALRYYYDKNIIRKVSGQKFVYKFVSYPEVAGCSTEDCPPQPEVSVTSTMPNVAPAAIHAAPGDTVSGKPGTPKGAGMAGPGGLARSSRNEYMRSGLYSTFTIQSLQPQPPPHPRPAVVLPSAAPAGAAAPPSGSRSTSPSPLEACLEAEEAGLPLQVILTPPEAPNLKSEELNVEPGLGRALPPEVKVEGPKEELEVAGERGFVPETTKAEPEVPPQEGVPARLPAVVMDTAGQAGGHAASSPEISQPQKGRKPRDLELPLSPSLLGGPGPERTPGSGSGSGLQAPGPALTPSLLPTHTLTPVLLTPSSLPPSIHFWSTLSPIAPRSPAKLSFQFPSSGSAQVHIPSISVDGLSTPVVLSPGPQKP
# Method in brief: as §1
# [3] = molecular target: T3, GABPA (Homo sapiens, UniProt Q06546 1-454); settings: protein: recombinant; tags: N-terminal GST; dsDNA, one strand shown
# T3 sequence: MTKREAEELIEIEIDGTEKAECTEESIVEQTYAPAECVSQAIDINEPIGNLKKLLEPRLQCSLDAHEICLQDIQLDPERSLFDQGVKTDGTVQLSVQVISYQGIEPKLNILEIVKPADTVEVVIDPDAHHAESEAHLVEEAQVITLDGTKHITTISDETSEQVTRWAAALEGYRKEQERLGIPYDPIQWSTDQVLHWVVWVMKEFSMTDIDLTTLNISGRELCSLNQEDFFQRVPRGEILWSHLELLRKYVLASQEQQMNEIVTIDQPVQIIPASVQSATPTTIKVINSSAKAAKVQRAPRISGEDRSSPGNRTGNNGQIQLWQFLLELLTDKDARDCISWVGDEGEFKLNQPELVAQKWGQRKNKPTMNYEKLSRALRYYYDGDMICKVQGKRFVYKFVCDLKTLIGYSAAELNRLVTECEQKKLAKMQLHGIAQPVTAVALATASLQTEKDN
# Method in brief: as §1
# [4] = molecular target: T4, ERG (Homo sapiens, UniProt P11308 1-479); settings: protein: recombinant; tags: N-terminal GST; dsDNA, one strand shown
# T4 sequence: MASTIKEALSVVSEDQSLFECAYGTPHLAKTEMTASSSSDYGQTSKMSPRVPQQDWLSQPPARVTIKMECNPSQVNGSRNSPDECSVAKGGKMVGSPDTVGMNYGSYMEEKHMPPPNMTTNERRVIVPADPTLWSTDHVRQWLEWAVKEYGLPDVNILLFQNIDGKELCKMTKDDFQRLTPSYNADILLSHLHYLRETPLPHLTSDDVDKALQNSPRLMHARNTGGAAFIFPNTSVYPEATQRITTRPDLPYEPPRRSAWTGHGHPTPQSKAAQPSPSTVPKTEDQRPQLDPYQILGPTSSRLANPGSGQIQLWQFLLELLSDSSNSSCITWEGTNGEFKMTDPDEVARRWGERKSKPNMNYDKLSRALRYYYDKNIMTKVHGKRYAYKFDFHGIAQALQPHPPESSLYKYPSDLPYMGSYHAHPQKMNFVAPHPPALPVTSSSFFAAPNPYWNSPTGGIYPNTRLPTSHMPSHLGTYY
# Method in brief: as §1
# [5] = molecular target: ELF1 (Homo sapiens, UniProt P32519 1-619); settings: protein: recombinant; tags: N-terminal GST; dsDNA, one strand shown
# Method in brief: as §1
# [6] = molecular target: T5, EHF (Homo sapiens, UniProt Q9NZC4 1-300); settings: protein: recombinant; tags: N-terminal GST; dsDNA, one strand shown
# T5 sequence: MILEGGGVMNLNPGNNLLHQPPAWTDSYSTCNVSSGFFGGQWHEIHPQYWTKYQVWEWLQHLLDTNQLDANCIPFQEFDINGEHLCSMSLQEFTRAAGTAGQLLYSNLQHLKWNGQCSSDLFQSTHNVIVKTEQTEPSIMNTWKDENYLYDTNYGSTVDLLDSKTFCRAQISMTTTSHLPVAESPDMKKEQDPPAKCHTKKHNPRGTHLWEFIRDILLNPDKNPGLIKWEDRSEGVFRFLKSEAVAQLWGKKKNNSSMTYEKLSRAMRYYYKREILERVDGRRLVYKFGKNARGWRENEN
# Method in brief: as §1
# [7] = molecular target: SPI1 (Homo sapiens, UniProt P17947 1-270); settings: protein: recombinant; tags: N-terminal GST; dsDNA, one strand shown
# Method in brief: as §1
# [8] = molecular target: SPIB (Homo sapiens, UniProt Q01892 1-262); settings: protein: recombinant; tags: N-terminal GST; dsDNA, one strand shown
# Method in brief: as §1
# [9] = molecular target: T6, ELK3 (Homo sapiens, UniProt P41970 1-407); settings: protein: recombinant; tags: N-terminal GST; dsDNA, one strand shown
# T6 sequence: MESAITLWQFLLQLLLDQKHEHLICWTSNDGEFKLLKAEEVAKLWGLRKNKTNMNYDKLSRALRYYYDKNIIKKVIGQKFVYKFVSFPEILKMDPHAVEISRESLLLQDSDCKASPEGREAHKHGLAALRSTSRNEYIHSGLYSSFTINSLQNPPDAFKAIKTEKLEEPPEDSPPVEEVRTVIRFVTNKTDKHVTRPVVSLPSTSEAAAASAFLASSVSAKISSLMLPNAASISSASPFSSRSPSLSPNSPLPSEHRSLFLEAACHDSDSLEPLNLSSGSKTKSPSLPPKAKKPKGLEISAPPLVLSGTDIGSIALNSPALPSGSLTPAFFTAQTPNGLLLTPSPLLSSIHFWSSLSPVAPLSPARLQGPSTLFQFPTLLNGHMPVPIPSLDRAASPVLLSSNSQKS
# Method in brief: as §1
# [10] = molecular target: T7, FEV (Homo sapiens, UniProt Q99581 1-238); settings: protein: recombinant; tags: N-terminal GST; dsDNA, one strand shown
# T7 sequence: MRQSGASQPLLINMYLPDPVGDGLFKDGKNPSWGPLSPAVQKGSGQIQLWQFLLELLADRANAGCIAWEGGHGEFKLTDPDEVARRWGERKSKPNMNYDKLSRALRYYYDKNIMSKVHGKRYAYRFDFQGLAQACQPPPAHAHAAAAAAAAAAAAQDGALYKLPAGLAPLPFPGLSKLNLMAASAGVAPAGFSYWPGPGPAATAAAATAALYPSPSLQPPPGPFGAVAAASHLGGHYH
# Method in brief: as §1
# [11] = molecular target: ETV5 (Homo sapiens, UniProt P41161 1-510); settings: protein: recombinant; tags: N-terminal GST; dsDNA, one strand shown
# Method in brief: as §1
# [12] = molecular target: HSF1 (Homo sapiens, UniProt Q00613 1-529); settings: protein: recombinant; tags: N-terminal GST; chain copies: 3; dsDNA, one strand shown
# Method in brief: as §1
# [13] = molecular target: T8, SPIC (Homo sapiens, UniProt Q8N5J4 1-248); settings: protein: recombinant; tags: N-terminal GST; dsDNA, one strand shown
# T8 sequence: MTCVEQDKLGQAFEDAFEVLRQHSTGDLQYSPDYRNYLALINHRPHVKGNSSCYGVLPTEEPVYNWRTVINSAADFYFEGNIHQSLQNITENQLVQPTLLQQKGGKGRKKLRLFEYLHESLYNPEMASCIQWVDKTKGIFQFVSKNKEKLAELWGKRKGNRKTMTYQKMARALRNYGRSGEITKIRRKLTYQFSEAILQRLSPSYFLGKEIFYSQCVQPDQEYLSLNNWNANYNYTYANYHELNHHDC
# Method in brief: as §1
# [14] = molecular target: ELF4 (Homo sapiens, UniProt Q99607 1-663); settings: protein: recombinant; tags: N-terminal GST; dsDNA, one strand shown
# Method in brief: as §1
# [15] = molecular target: T9, ELK4 (Homo sapiens, UniProt P28324-2 1-405); settings: protein: recombinant; tags: N-terminal GST; dsDNA, one strand shown
# T9 sequence: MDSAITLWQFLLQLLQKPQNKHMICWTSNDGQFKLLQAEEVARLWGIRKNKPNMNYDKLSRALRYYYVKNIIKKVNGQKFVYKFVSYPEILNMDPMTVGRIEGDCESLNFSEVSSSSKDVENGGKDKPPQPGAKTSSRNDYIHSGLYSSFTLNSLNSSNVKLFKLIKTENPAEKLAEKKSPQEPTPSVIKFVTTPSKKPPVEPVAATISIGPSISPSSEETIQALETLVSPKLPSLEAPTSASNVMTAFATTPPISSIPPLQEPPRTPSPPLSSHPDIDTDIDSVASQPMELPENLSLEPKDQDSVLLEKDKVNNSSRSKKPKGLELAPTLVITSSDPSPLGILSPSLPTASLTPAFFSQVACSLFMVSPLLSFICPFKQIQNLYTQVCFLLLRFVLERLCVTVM
# Method in brief: as §1
# [16] = molecular target: T10, ETV2 (Homo sapiens, UniProt O00321 1-342); settings: protein: recombinant; tags: N-terminal GST; dsDNA, one strand shown
# T10 sequence: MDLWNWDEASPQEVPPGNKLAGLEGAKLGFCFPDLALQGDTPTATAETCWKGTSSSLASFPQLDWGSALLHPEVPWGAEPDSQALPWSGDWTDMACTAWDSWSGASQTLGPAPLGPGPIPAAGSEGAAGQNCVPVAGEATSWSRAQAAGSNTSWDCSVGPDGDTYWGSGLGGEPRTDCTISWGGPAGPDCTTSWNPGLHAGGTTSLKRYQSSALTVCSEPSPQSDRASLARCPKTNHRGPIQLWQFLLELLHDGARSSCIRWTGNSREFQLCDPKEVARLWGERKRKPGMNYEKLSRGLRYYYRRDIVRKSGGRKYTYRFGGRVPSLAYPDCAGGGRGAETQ
# Method in brief: as §1
# [17] = molecular target: T11, ELF3 (Homo sapiens, UniProt P78545 1-371); settings: protein: recombinant; tags: N-terminal GST; dsDNA, one strand shown
# T11 sequence: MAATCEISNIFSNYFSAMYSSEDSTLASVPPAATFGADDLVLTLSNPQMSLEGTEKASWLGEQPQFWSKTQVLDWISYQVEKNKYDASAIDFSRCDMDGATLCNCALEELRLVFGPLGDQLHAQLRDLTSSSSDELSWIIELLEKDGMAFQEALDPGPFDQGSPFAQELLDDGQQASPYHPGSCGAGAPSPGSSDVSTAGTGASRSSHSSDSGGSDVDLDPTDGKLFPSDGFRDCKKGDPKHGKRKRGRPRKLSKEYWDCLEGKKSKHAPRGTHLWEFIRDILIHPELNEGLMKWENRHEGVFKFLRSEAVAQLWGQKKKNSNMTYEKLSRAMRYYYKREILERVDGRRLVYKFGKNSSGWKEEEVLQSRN
# Method in brief: as §1
# [18] = molecular target: CRX (Homo sapiens, UniProt O43186 1-299); settings: protein: recombinant; tags: N-terminal GST; dsDNA, one strand shown
# Method in brief: as §1
# [19] = molecular target: ETV1 (Homo sapiens, UniProt P50549 1-477); settings: protein: recombinant; tags: N-terminal GST; dsDNA, one strand shown
# Method in brief: as §1
# Sequence of ELF4 (Q99607 whole entry): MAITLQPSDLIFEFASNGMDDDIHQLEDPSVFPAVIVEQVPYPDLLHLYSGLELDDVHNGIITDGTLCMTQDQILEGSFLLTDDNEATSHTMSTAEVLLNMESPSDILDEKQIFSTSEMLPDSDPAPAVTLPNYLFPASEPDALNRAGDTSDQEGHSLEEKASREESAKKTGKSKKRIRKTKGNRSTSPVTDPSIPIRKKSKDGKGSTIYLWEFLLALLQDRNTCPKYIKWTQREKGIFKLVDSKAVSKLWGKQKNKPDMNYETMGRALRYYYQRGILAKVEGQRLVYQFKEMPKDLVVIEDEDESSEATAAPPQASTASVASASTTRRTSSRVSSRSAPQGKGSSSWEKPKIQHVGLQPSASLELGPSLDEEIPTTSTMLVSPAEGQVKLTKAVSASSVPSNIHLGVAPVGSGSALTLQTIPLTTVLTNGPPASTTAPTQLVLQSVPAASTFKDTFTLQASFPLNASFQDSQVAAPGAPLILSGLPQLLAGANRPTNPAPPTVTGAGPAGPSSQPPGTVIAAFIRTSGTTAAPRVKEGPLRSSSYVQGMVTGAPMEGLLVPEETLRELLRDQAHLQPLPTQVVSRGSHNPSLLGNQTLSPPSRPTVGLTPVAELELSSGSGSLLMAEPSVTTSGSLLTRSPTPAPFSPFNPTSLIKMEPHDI
# Sequence of ELF1 (P32519 whole entry): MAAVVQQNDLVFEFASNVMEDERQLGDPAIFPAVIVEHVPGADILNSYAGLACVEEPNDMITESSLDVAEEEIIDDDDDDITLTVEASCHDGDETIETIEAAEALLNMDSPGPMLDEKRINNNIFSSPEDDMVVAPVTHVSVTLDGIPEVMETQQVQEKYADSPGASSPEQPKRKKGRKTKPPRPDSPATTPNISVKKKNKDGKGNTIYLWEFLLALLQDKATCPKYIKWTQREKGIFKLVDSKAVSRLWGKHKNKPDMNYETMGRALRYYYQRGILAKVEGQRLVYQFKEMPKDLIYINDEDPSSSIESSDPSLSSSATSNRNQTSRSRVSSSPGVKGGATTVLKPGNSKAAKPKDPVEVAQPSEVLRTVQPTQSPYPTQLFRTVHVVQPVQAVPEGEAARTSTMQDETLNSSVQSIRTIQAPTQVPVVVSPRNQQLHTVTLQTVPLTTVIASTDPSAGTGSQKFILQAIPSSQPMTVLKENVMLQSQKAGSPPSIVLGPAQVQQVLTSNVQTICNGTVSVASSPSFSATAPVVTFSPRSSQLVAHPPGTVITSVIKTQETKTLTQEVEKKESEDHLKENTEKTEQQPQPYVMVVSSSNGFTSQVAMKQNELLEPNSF
# Sequence of ETV5 (P41161 whole entry): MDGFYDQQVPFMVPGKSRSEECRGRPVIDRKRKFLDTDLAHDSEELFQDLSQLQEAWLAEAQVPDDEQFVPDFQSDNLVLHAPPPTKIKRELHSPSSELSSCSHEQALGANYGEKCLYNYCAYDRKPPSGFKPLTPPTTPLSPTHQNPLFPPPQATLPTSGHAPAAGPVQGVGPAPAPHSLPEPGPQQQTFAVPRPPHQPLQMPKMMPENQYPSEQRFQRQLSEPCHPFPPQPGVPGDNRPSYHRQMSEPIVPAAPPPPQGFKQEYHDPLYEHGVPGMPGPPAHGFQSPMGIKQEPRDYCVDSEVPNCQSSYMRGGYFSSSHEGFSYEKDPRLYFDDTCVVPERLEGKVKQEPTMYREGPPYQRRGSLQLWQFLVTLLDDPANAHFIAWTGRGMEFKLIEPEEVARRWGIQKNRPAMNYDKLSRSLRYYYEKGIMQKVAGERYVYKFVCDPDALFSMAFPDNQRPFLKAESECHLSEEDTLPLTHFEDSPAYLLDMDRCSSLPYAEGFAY
# Sequence of CRX (O43186 whole entry): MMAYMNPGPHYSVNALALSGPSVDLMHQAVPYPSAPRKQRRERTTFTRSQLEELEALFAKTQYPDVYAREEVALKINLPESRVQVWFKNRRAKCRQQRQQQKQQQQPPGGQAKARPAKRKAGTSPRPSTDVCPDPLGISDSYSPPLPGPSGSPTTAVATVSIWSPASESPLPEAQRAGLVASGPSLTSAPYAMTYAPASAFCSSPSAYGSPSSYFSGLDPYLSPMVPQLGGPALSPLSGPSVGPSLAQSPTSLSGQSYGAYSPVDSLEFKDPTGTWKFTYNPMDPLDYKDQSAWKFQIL
# Sequence of HSF1 (Q00613 whole entry): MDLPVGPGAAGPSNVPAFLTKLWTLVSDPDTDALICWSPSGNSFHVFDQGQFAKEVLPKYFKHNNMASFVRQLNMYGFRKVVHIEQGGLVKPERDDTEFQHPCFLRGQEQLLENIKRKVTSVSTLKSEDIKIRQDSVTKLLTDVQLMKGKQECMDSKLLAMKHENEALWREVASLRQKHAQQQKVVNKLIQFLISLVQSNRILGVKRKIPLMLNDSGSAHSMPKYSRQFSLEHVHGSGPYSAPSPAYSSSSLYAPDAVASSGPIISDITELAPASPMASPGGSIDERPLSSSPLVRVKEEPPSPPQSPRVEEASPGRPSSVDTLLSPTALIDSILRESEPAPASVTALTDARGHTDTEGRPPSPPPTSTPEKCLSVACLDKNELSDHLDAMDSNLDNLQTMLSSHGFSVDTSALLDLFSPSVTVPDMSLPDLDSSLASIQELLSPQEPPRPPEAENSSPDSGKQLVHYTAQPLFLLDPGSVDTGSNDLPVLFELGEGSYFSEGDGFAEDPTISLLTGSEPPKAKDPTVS
# Sequence of SPIB (Q01892 whole entry): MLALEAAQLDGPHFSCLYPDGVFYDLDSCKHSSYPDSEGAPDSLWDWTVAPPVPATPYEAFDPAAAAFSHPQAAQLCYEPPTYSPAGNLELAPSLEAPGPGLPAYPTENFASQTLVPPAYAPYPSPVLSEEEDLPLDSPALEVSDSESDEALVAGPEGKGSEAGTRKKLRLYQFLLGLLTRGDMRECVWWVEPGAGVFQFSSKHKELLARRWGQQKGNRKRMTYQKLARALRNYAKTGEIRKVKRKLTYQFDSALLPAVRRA
# Sequence of ETV1 (P50549 whole entry): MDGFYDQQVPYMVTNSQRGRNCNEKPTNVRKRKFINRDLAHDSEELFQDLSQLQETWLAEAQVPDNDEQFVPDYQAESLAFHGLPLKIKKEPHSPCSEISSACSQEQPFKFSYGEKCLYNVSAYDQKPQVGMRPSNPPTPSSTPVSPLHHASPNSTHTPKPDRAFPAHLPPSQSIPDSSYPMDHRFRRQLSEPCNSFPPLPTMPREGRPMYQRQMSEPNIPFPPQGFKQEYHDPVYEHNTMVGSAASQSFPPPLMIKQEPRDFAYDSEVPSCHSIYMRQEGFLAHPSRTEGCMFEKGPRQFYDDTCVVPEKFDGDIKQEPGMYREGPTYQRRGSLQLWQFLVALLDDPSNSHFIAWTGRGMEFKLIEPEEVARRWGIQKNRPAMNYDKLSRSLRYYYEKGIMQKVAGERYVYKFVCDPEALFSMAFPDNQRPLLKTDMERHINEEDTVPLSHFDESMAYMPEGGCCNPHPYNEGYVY
sequence,measurement,setting,value
TCGATT,binding signal,[1],"1.12 fold enrichment (6-mer frequency, TF over GST control)"
same,binding signal,[2],"1.11 fold enrichment (6-mer frequency, TF over GST control)"
same,binding signal,[3],"1.13 fold enrichment (6-mer frequency, TF over GST control)"
same,binding signal,[4],"1.12 fold enrichment (6-mer frequency, TF over GST control)"
same,binding signal,[5],"1.12 fold enrichment (6-mer frequency, TF over GST control)"
same,binding signal,[6],"1.05 fold enrichment (6-mer frequency, TF over GST control)"
same,binding signal,[7],"1.08 fold enrichment (6-mer frequency, TF over GST control)"
same,binding signal,[8],"1.15 fold enrichment (6-mer frequency, TF over GST control)"
same,binding signal,[9],"1.06 fold enrichment (6-mer frequency, TF over GST control)"
same,binding signal,[10],"1.02 fold enrichment (6-mer frequency, TF over GST control)"
same,binding signal,[11],"1.12 fold enrichment (6-mer frequency, TF over GST control)"
same,binding signal,[12],"1.48 fold enrichment (6-mer frequency, TF over GST control)"
same,binding signal,[13],"1.2 fold enrichment (6-mer frequency, TF over GST control)"
same,binding signal,[14],"1.19 fold enrichment (6-mer frequency, TF over GST control)"
same,binding signal,[15],"1.14 fold enrichment (6-mer frequency, TF over GST control)"
same,binding signal,[16],"1.04 fold enrichment (6-mer frequency, TF over GST control)"
same,binding signal,[17],"1.1 fold enrichment (6-mer frequency, TF over GST control)"
same,binding signal,[18],"1.37 fold enrichment (6-mer frequency, TF over GST control)"
same,binding signal,[19],"1.14 fold enrichment (6-mer frequency, TF over GST control)"
